Here are results for 35 molecules from PubChem BioAssay (EPA / NIEHS).

Molecules are shown by their SMILES. The source made the active and inactive calls. The calls were made as follows: active = hit-call score of the fitted dose curve at least 0.9, where 1 is the maximum; inactive = score below 0.9.

Retinoic acid receptor alpha (Homo sapiens), sequence (P10276 whole entry, looked up): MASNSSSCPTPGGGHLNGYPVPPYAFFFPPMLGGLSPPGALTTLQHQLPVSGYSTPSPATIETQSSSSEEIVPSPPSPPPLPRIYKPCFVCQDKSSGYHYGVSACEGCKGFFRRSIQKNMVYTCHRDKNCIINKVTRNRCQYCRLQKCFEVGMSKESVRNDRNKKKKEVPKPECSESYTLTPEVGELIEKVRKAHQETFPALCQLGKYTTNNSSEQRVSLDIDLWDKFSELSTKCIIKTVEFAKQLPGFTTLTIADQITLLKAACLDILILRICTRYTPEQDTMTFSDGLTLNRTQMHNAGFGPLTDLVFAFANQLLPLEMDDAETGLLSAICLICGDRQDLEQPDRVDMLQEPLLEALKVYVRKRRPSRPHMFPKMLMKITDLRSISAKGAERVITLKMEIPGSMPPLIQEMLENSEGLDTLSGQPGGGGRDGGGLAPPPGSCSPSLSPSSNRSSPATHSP

In the assay the target is Retinoic acid receptor alpha (Homo sapiens) (UniProt P10276). The assay is described as follows: ATG_DR5_RAR_CIS: Attagene CIS-FACTORIAL HepG2 Assay for human Retinoic Acid Receptor Alpha (RARE), DR5 submotif (AID 2282934).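 As to AC50: reporter responds to endogenous RAR alpha beta and gamma in HepG2 not RARA alone.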 Particulars: HepG2 Attagene cis-factorial RARE DR5 reporter, mRNA; actives raise or lower the signal. The essentials:
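HepG2, transient cis-reporter transfection, 24 h exposure. mRNA readout: RT-PCR, FAM label, HpaI cut, capillary electrophoresis. DMSO baseline, gain/loss fitting.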
Take `Nc1cc(Cl)c(N)c(Cl)c1`: the molecule was called inactive. Still for that read-out and setting: with `O=C(CC(=O)C(F)(F)C(F)(F)F)C(F)(F)F` the entry was “inactive”; with `FC(F)(F)C(F)(F)CNCC(F)(F)C(F)(F)F`, “inactive”. Take `CCc1c(Br)c(Br)c(Br)c(Br)c1Br`: the AC50 was 16.4 µM (active). Consider `C=C(C)C(=O)OCCC(F)(F)C(F)(F)C(F)(F)C(F)(F)C(F)(C(F)(F)F)C(F)(F)F`, for which the call was inactive. For the molecule `C=CC(=O)OCC(F)(F)C(F)(F)C(F)(F)C(F)(F)COC(=O)C=C`, the AC50 was 60.6 µM (active). `CCc1ccc(C(c2ccc(CC)cc2)C(Cl)Cl)cc1`: the molecule was classed as inactive. On to `CO[Si](OC)(c1ccccc1)c1ccccc1`, for which the result was inactive. Turning to `Cc1cc(C)cc(O)c1`, the molecule was classed as inactive. Still for that read-out and setting: with `CCCCCCOC(=O)c1ccccc1O` the entry was “inactive”.

Turning to `O=C(O)C(F)(F)C(F)(F)C(F)(F)C(F)(F)C(F)(F)C(F)(F)C(F)(F)C(F)(F)C(F)(F)C(F)(F)C(F)(F)C(F)(F)F`, the molecule was called inactive. The same measure, in the same setting: with `CCCCCCS` the entry was “inactive”; with `CCCCOc1ccc(N)cc1`, “inactive”. The same measure, in the same setting: for `c1ccc(-c2ccccc2-c2ccccc2)cc1` the value was “inactive”. Take `FC(F)(F)C(F)(F)C(F)(F)C(F)(F)C(F)(F)C(F)(F)C(F)(F)C(F)(F)CCS`: the call was inactive. Still for that read-out and setting: for `CCCCNc1ccccc1` the value was “inactive”; for `OCC(F)(F)C(F)(F)C(F)(F)C(F)(F)C(F)(F)C(F)(F)F`, “inactive”. In the case of `O=C(O)C(F)(F)C(F)(F)C(F)(F)C(F)(F)F`, the call was inactive. Regarding `Cc1ccc(S(=O)(=O)OCC(F)(F)C(F)(F)C(F)(F)C(F)(F)C(F)(F)C(F)F)cc1`, the outcome was inactive. Still for that read-out and setting: with `CCCCCCOC(=O)c1ccccc1` the entry was “inactive”. The same measure, in the same setting: for `CCN(Cc1cccc(S(=O)(=O)O)c1)c1ccc(C(=C2C=CC(=[N+](CC)Cc3cccc(S(=O)(=O)O)c3)C=C2)c2ccc(O)cc2S(=O)(=O)[O-])cc1` the value was “inactive”. Still for that read-out and setting: for `CNC(=S)NC` the value was “inactive”; for `CCCCC(CC)COP(=O)(O)OCC(CC)CCCC` (stereo not given), “inactive”; for `C=C(C)C(=O)OCC(F)(F)C(F)(F)C(F)(F)F`, “inactive”.

For the molecule `COC(=O)C1CCC(C(=O)OC)CC1` (stereo not given), the result was inactive. On the same count and under the same terms, with `C=CC/C=C/C/C=C/C/C=C/C` the entry was “inactive”. Still for that read-out and setting: with `O=C(O)C(F)(F)C(F)(F)C(F)(F)C(F)(F)C(F)(F)C(F)(F)C(F)(F)C(F)(F)C(F)(F)C(F)(F)C(F)(F)C(F)(F)C(F)(F)F` the entry was “inactive”.

As to `C=CC(=O)OCC(F)(F)C(F)(F)C(F)(F)C(F)(F)C(F)(F)C(F)(F)C(F)(F)F`, the AC50 is 12.1 µM (active). On to `N=C(N)C(F)(F)C(F)(F)C(F)(F)C(F)(F)C(F)(F)C(F)(F)C(F)(F)F`, for which the molecule was classed as inactive. Consider `Nc1ccc(S(=O)(=O)Nc2nccs2)cc1`, for which the molecule was classed as inactive. On the same count and under the same terms, with `O=C(C=Cc1ccccc1)OCC=Cc1ccccc1` the entry was “inactive”; with `FC(F)(F)C(F)(F)C(F)(F)C(F)(F)C(F)(F)CCI`, “inactive”; with `Nc1ccc(Oc2cccc(Oc3ccc(N)cc3)c2)cc1`, “inactive”. On to `FC1CC(F)(F)C(F)(F)C1(F)F` (stereo not given), for which the molecule was called inactive.

With `CCCCCCCOC(=O)c1ccccc1C(=O)OCCCCCCC`, the outcome was inactive.
